{
  "source": "the supplement of paper PMC8975748",
  "note": "Counter-ions that a name gives are not always drawn.",
  "data": [
    {"system": "Saccharomyces cerevisiae BY4741 SeMeCo community", "test": "z-score of subpopulation abundance vs DMSO median, subpopulation auxotrophic for LM; higher = larger share of this subpopulation than in DMSO controls", "conditions": "10 µM; 24 h; SM minimal medium; subpopulation (auxotrophy): LM", "description": "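Fluorescent four-plasmid SeMeCo (self-establishing metabolically cooperating S. cerevisiae BY4741 community; plasmids pH-mRuby2, pL-mWasabi, pU-eCFP, pM-TagRFP657) was grown 24 h in minimal SM medium with each Selleck FDA-approved drug at 10 µM in 384-well plates. Cells were fixed and imaged by high-content confocal microscopy. For each auxotrophic subpopulation (and the prototroph), a z-score gives the deviation from the DMSO vehicle-control population median.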", "values": [
      {"smiles": "C[N+](C)(C)CCCCCCCCCC[N+](C)(C)C", "note": "[Decamethonium Bromide]", "z-score of subpopulation abundance": -0.15},
      {"smiles": "COc1ccc(C=O)cc1", "note": "[p-Anisaldehyde]", "z-score of subpopulation abundance": -0.17},
      {"smiles": "CC[C@H]1[C@@H]2C[C@H]3[C@@H]4N(C)c5ccccc5[C@]45C[C@@H]([C@@H]2[C@H]5O)N3[C@@H]1O", "note": "[Ajmaline]", "z-score of subpopulation abundance": -0.31},
      {"smiles": "O=c1[nH]c2ccccc2n1CCCN1CCC(n2c(=O)[nH]c3cc(Cl)ccc32)CC1", "note": "[Domperidone]", "z-score of subpopulation abundance": -0.04},
      {"smiles": "CC(C)(O)C(Cl)(Cl)Cl", "note": "[Chlorobutanol]", "z-score of subpopulation abundance": 0.13},
      {"smiles": "O=c1cccc2n1C[C@@H]1CNC[C@H]2C1", "note": "[Cytisine]", "z-score of subpopulation abundance": -0.02},
      {"smiles": "COc1ccc2[nH]cc(CCN)c2c1", "note": "[5-Methoxytryptamine]", "z-score of subpopulation abundance": 0.28},
      {"smiles": "O=[N+]([O-])C(Br)(CO)CO", "note": "[Bronopol]", "z-score of subpopulation abundance": -0.89},
      {"smiles": "NCC(O)c1ccc(O)cc1", "note": "(racemic) [(+,-)-Octopamine HCl]", "z-score of subpopulation abundance": 0},
      {"smiles": "CC(NC(C)(C)C)C(=O)c1cccc(Cl)c1", "note": "(stereo not given) [Amfebutamone (Bupropion) HCl]", "z-score of subpopulation abundance": -0.59},
      {"smiles": "CCN(C)C(=O)Oc1cccc([C@H](C)N(C)C)c1", "note": "[Rivastigmine Tartrate]", "z-score of subpopulation abundance": 0},
      {"smiles": "CN(C)C(=O)Oc1cccc([N+](C)(C)C)c1", "note": "[Neostigmine Bromide]", "z-score of subpopulation abundance": 0.26},
      {"smiles": "CC1(C)SC2C(N)C(=O)N2C1C(=O)O", "note": "(stereo not given) [6-Aminopenicillanic acid]", "z-score of subpopulation abundance": 0.56},
      {"smiles": "C[N+]1(C)[C@@H]2C[C@@H](OC(=O)[C@H](CO)c3ccccc3)C[C@H]1[C@@H]1O[C@@H]12", "note": "[Methscopolamine]", "z-score of subpopulation abundance": -0.56},
      {"smiles": "CCCCCCCCCCCCCCCC[n+]1ccccc1", "note": "[Cetylpyridinium Chloride]", "z-score of subpopulation abundance": 0.44},
      {"smiles": "Cc1cc(C(C#N)c2ccc(Cl)cc2)c(Cl)cc1NC(=O)c1cc(I)cc(I)c1O", "note": "(stereo not given) [Closantel]", "z-score of subpopulation abundance": 1.19},
      {"smiles": "CCOC(=O)Nc1ccc(NCc2ccc(F)cc2)cc1N", "note": "[Retigabine]", "z-score of subpopulation abundance": -0.12},
      {"smiles": "CCOC(=O)Nc1ccc(NCc2ccc(F)cc2)cc1N", "note": "[Retigabine 2HCl]", "z-score of subpopulation abundance": 0.17},
      {"smiles": "Cc1cc(O)ccc1Cl", "note": "[Chlorocresol]", "z-score of subpopulation abundance": -0.37},
      {"smiles": "C=C[C@H]1CN2CC[C@H]1C[C@H]2[C@H](O)c1ccnc2ccccc12", "note": "[Cinchonidine]", "z-score of subpopulation abundance": -0.08},
      {"smiles": "CN(C)[C@@H]1C(=O)C(C(N)=O)=C(O)[C@@]2(O)C(=O)C3=C(O)c4c(O)ccc(Cl)c4[C@@](C)(O)[C@H]3C[C@@H]12", "note": "[Chlortetracycline HCl]", "z-score of subpopulation abundance": -0.46},
      {"smiles": "CN1[C@@H]2CC[C@H]1C[C@@H](OC(=O)C(CO)c1ccccc1)C2", "note": "(stereo not given in full) [Atropine sulfate monohydrate]", "z-score of subpopulation abundance": -0.12},
      {"smiles": "COc1ccc(C(CN(C)C)C2(O)CCCCC2)cc1", "note": "(stereo not given) [Venlafaxine]", "z-score of subpopulation abundance": -0.51},
      {"smiles": "C=CCN1C[C@H](C(=O)N(CCCN(C)C)C(=O)NCC)C[C@@H]2c3cccc4[nH]cc(c34)C[C@H]21", "note": "[Cabergoline]", "z-score of subpopulation abundance": -0.31},
      {"smiles": "C=CC[C@]1(O)CC[C@H]2[C@@H]3CCC4=CC(=O)CCC4=C3C=C[C@@]21C", "note": "[Altrenogest]", "z-score of subpopulation abundance": 0.15},
      {"smiles": "CC(=O)OCC1=C(C(=O)O)N2C(=O)C(N)C2SC1", "note": "(stereo not given) [7-Aminocephalosporanic acid]", "z-score of subpopulation abundance": -0.28},
      {"smiles": "CN[C@@H]1[C@@H](O)[C@@H](O[C@@H]2[C@@H](O)[C@H](O[C@H]3O[C@H]([C@@H](C)O)[C@@H](O)[C@H](O)[C@H]3N)[C@@H](N)C[C@H]2N)OC[C@]1(C)O", "note": "[Geneticin (G418 Sulfate)]", "z-score of subpopulation abundance": 0.61},
      {"smiles": "CN1[C@@H]2C[C@@H](OC(=O)[C@H](CO)c3ccccc3)C[C@H]1[C@@H]1O[C@@H]12", "note": "[Scopolamine HBr trihydrate]", "z-score of subpopulation abundance": -0.12},
      {"smiles": "CN1C(=O)COc2c(C(=O)NC3CN4CCC3CC4)cc(Cl)cc21", "note": "(stereo not given) [Azasetron HCl]", "z-score of subpopulation abundance": 1.69},
      {"smiles": "Oc1cccc2cccnc12", "note": "[8-Hydroxyquinoline]", "z-score of subpopulation abundance": -0.41},
      {"smiles": "CC[C@H]1CN2CC[C@]3(C(=O)Nc4ccccc43)[C@@H]2C[C@@H]1/C(=C\\OC)C(=O)OC", "note": "[Rhynchophylline]", "z-score of subpopulation abundance": -0.11},
      {"smiles": "Nc1nc(N)nc(NC2CC2)n1", "note": "[Cyromazine]", "z-score of subpopulation abundance": 0.84},
      {"smiles": "CC[C@@H](C(N)=O)N1CCCC1=O", "note": "[Levetiracetam]", "z-score of subpopulation abundance": -0.55},
      {"smiles": "C[C@@H]1CC[C@H]2[C@@H](C)C(=O)O[C@@H]3O[C@@]4(C)CC[C@@H]1[C@]32OO4", "note": "[Artemisinin]", "z-score of subpopulation abundance": -1.74},
      {"smiles": "CCN(CC)CCOC(=O)C(O)(c1ccccc1)c1ccccc1", "note": "[Benactyzine hydrochloride]", "z-score of subpopulation abundance": 0.4},
      {"smiles": "Nc1ccncc1", "note": "[4-Aminopyridine]", "z-score of subpopulation abundance": 0.74},
      {"smiles": "CN1c2ccccc2C(NCCCCCCC(=O)O)c2ccc(Cl)cc2S1(=O)=O", "note": "(stereo not given) [Tianeptine sodium]", "z-score of subpopulation abundance": -0.12},
      {"smiles": "C[N+]12CCC(CC1)C(OC(=O)C(O)(c1ccccc1)c1ccccc1)C2", "note": "(stereo not given) [Clidinium Bromide]", "z-score of subpopulation abundance": -0.72},
      {"smiles": "CC[N+](C)(CC)CCOC(=O)C(O)(c1ccccc1)c1ccccc1", "note": "[Methylbenactyzine Bromide]", "z-score of subpopulation abundance": -0.89},
      {"smiles": "Oc1cc(Cl)ccc1Oc1ccc(Cl)cc1Cl", "note": "[Triclosan]", "z-score of subpopulation abundance": -2.25}
    ]}
  ]
}
